Assay results reported in PubChem BioAssay.
Where “and” joins values, the source holds several entries; their conditions need not be identical. Equal entries are not always repeated. Records with an inconclusive call do not appear. For some of these results: Entries with a potency or affinity are not part of this list. More than one record can exist for a structure, and the calls need not agree. Calls of active or inactive are those of the source. Unless noted, no rule for the calls is given here.

Legend:
[1] = molecular target: 6-phosphogluconate dehydrogenase, decarboxylating (Homo sapiens) (UniProt P52209); assay: 6PGD enzyme inhibitors, primary screen, biochemical, human, recombinant enzyme, NADPH absorbance (AID 1159550;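 active = at least 20% inhibition of 6-phosphogluconate dehydrogenase activity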); settings: recombinant 6PGD, NADPH absorbance 341 nm; at 10 µM; stronger effect = higher value
Chain of 6-phosphogluconate dehydrogenase, decarboxylating (Homo sapiens) (P52209 whole entry, looked up): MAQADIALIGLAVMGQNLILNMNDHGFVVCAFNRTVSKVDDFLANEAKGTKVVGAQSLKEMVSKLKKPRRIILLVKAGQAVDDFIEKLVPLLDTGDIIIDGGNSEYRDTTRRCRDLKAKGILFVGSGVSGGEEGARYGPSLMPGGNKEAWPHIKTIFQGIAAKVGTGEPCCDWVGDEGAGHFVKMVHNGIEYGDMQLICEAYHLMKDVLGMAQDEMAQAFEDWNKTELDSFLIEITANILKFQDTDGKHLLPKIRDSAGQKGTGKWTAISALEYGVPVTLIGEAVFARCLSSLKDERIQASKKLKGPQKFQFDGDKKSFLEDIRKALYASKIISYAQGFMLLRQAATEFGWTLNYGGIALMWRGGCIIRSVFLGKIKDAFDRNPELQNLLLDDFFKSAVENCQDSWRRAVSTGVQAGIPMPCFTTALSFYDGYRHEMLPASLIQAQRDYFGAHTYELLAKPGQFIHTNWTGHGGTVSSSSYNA

[2] = differential killing of epithelial or mesenchymal cells, primary screen, imaging, PC-3E GFP, TEM4-18 mCherry, co-culture (AID 1345086;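 active = compounds killing one labelled cell type while sparing the other, by normalised counts and ratio limits, not self-fluorescent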;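 as to all read-outs here: cells exposed to compound for 72 h before imaging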;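 as to red/green cell ratio (normalised): normalised mesenchymal count divided by normalised epithelial count so high means epithelial killing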); settings: imaging cell counts, at 1 µM; for red/green cell ratio (normalised): actives lie on both sides
[3] = test system: Aerobactin synthetase IucA (Klebsiella pneumoniae hvKP1); assay: Biochemical IucA enzyme inhibition primary screen of the Spectrum library (AID 1346200); settings: malachite green pyrophosphate, A620, at 8 µM, stronger effect = lower value;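 also: 100% = wells without compound and 0% = wells lacking enzyme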
[4] = molecular target: Mitogen-activated protein kinase 7 (Homo sapiens) (UniProt Q13164); assay: ERK5 transactivation activators in reporter cells, primary screen, cell-based, HTS (AID 1508626;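 active = luciferase signal above three times the same-plate solvent-only control wells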;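 also: luciferase driven by Gal4-ERK5 fusion binding five Gal4 sites before minimal TATA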); settings: HeLa Gal4-ERK5 transactivation, 18 h, at 5 µM, stronger effect = higher value
Chain of Mitogen-activated protein kinase 7 (Homo sapiens) (Q13164 whole entry, looked up, the tested form may be a part): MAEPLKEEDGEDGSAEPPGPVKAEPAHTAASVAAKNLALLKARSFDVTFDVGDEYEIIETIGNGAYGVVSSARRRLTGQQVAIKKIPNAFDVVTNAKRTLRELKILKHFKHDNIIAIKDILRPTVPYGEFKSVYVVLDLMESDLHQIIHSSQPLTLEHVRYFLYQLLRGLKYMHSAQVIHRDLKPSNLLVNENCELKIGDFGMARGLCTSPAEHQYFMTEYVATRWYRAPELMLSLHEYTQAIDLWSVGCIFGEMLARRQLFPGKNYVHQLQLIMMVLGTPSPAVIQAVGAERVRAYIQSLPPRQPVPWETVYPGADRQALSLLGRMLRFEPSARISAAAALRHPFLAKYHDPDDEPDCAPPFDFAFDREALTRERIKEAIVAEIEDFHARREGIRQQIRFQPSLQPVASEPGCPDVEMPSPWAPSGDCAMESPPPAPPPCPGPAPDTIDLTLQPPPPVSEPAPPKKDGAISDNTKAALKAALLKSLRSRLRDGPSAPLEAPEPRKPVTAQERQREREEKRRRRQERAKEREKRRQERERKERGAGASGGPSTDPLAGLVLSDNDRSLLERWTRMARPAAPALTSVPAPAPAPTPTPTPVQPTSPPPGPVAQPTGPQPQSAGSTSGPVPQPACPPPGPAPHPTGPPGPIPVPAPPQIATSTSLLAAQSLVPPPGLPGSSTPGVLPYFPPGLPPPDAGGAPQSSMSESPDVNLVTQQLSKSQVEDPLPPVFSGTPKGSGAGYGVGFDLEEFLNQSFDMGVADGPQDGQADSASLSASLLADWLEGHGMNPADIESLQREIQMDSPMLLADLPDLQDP

[5] = molecular target: ATP-dependent translocase ABCB1 (Homo sapiens) (UniProt P08183); assay: MDR1 (ABCB1) efflux transporter inhibition, cell-based (AID 377; in the data active = fluorescence slope change above about 50%); settings: MDR1-expressing cells, fluorescent substrate accumulation slope; stronger effect = higher value; concentration not given here
Chain of ATP-dependent translocase ABCB1 (Homo sapiens) (P08183 whole entry, looked up): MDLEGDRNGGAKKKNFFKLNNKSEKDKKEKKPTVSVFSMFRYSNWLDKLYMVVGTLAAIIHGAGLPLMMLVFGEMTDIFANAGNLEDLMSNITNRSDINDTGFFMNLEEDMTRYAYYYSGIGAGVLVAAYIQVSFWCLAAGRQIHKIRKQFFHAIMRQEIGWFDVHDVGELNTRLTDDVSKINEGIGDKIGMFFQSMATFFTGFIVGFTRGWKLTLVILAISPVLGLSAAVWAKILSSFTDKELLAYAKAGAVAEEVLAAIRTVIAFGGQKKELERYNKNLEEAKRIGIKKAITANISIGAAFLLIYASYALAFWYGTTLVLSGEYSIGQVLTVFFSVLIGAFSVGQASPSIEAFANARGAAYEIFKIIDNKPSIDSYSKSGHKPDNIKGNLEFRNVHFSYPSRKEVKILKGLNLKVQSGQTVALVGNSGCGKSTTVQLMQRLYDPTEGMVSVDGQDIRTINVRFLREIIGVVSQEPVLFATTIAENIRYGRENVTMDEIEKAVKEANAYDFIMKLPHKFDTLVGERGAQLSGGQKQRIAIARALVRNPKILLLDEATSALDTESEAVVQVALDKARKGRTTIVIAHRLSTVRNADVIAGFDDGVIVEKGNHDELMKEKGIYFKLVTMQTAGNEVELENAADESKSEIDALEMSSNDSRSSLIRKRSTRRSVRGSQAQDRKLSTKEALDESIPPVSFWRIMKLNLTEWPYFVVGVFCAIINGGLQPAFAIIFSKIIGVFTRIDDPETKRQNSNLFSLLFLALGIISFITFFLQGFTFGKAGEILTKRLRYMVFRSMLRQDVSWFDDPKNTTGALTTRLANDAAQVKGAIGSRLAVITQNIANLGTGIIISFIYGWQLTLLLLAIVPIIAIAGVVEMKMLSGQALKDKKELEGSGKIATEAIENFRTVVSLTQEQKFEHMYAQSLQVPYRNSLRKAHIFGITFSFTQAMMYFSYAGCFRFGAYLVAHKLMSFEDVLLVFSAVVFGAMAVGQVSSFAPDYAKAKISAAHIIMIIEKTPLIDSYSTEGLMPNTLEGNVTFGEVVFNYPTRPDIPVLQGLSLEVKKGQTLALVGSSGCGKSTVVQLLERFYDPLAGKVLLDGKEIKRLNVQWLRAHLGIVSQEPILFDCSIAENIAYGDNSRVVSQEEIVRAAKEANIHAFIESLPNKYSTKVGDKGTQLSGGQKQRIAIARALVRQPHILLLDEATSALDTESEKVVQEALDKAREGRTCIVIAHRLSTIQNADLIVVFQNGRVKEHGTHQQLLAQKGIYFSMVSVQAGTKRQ

[6] = polyglutamine-triggered caspase-3 activation inhibitors, cell-based (AID 1583); settings: polyglutamine-induced caspase-3 activation, cell assay; stronger effect = higher value;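 tested at 10 µM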
[7] = suppressors of polyQ aggregation in yeast, 75Q-TubU reporter (AID 1593); settings: Yeast 75Q polyglutamine aggregation reporter
[8] = rescue of polyQ-huntingtin neuronal dysfunction in worms, whole organism, C. elegans mechanosensory neurons, N-terminal huntingtin (AID 1599); settings: touch response, stronger effect = higher value
[9] = inhibitors of mitochondrial cytochrome c release, biochemical, purified mitochondria (AID 1603); settings: stronger effect = lower value;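 also: mouse liver mitochondria challenged with calcium chloride; signal normalized to the plate average as 100%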
[10] = inhibitors of polyQ protein aggregation (AID 1604); settings: polyglutamine-induced protein aggregation inhibition assay; stronger effect = higher value; tested at 2.5 µM
[11] = enhancers of glutamate uptake in motor neurons, MN-1 cell line (AID 1612); settings: MN-1 motor neuron cells, stronger effect = higher value;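 also: tested at 1 µM final; 0% = mean of DMSO vehicle wells on each plate; positive means more glutamate uptake than control and negative means less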
[12] = reducers of polyQ inclusions in PC12 cells, cell-based, NGF-treated PC12, GFPQ80 (AID 1614); settings: PC12 NGF-treated GFP-polyQ80 inclusion reduction;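 also: lower means fewer inclusions and 0 means no inclusions at all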
[13] = suppressors of polyglutamine aggregation in yeast, 75Q-TubH (AID 1616); settings: S. cerevisiae 75Q-TubH polyglutamine aggregation suppression; stronger effect = higher value
[14] = hESC survival regulators, cell-based (AID 493140); settings: human embryonic stem cell survival screen; stronger effect = higher value;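 also: cells exposed to compounds for four days before counting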
[15] = liver-stage malaria parasite growth inhibition, primary screen, cell-based, HepG2, luciferase luminescence, HepG2 viability (AID 624349; in the data active = parasite load remaining mostly below about 12%, no sharp cut-off; inactive = mostly above about 10%;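 also: 100% = mean of DMSO negative control wells on the same plate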); settings: P. berghei liver stage in HepG2, luciferase luminescence, concentration not given here; parasite load remaining: stronger effect = lower value; viability: measured here: HepG2 viability without parasites
[16] = sensitizers of A549 cells to miR-34 induction, primary screen, imaging, A549 dox-inducible miR-34, nuclei and caspase counts (AID 1347080;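 active = compounds whose cell count with miR-34 switched on is under 0.7 times the count with it off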); settings: A549 miR-34 inducible, Hoechst nuclei count, 48 h
[17] = molecular target: NAD(+) hydrolase SARM1 (Homo sapiens) (UniProt Q6SZW1); assay: SARM1 TIR NADase inhibitors, cell lysate, NAD-Glo luminescence (AID 1508614;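 active = compound whose remaining NAD level is above about 45 nM, limit read from the data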;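 also: higher remaining NAD means stronger inhibition of SARM1 NADase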); settings: SAM-TIR HEK293T lysate NADase, at 1 µM, stronger effect = higher value
Chain of NAD(+) hydrolase SARM1 (Homo sapiens) (Q6SZW1 whole entry, looked up): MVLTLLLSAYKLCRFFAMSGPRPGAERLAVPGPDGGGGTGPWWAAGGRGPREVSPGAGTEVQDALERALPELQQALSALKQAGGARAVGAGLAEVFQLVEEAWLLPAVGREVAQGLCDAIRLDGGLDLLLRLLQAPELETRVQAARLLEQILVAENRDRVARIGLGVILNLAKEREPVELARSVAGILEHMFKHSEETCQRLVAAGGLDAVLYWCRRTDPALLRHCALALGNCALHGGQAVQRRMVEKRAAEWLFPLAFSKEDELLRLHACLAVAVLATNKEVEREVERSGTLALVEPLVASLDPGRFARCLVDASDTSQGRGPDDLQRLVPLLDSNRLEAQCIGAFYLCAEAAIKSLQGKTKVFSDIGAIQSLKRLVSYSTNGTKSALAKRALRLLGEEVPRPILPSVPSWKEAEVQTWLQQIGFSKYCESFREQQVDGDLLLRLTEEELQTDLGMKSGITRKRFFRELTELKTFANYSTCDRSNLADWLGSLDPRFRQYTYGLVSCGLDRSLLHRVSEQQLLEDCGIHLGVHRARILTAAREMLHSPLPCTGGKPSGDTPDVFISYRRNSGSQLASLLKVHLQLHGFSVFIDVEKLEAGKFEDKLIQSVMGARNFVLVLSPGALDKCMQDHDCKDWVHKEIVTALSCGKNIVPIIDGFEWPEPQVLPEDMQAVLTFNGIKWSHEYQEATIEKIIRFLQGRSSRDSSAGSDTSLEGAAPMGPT

[18] = test system: Aerobactin synthetase IucA (Klebsiella pneumoniae, hypervirulent); assay: IucA enzyme inhibition, biochemical, LOPAC library, absorbance readout (AID 1346212); settings: IucA enzyme assay, absorbance (OD) readout; stronger effect = lower value;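 tested at 8 µM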;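 also: 100% = no compound wells and 0% = no enzyme wells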
[19] = viability rescue of complex I mutant cybrids, primary screen, cell-based, galactose medium, ATP luminescence (AID 1645843;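 active = z-score of at least 1.8 in each of two replicates, scored against plate mean and spread of sample wells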;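 also: positive z means more ATP and so rescue of galactose-driven cybrid death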); settings: complex I mutant cybrid cells, 72 h, stronger effect = higher value
[20] = survival rescue of mitochondrial mutant cells in low glucose, primary screen, MELAS cybrids, Rieske KO mouse fibroblasts, CellTiter-Glo (AID 1508586;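 active = mean z-score across replicates of 1.96 or higher in either the MELAS or the Rieske mutant cell line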;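 also: z relative to plate mean and SD of compound and empty wells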)
[21] = measured here: epithelial PC-3E GFP cell survival
[22] = measured here: mesenchymal TEM4-18 mCherry cell survival
[23] = measured here: relative caspase fold change +Dox/-Dox
[24] = measured here: total cells with miR-34 induction, stronger effect = lower value
[25] = measured here: total cells without miR-34 induction

COc1cc2c(cc1O)CCNC2C (configuration not stated)
inhibition [1]: -21.7% (inactive) | red/green cell ratio (normalised) [2]: 0.92 (inactive) | normalised cell number [2, 21]: 1 | normalised cell number [2, 22]: 0.92 | activity remaining [3]: 107% (inactive) | luciferase signal [4]: 120 AU (inactive)

O=C1C(Cl)=C(Cl)C(=O)C(Cl)=C1Cl
inhibition [1]: 3.96% (inactive) | red/green cell ratio (normalised) [2]: 1.04 (inactive) | normalised cell number [2, 21]: 1 | normalised cell number [2, 22]: 1.04 | activity remaining [3]: 100% (inactive)

CN1CCc2cc3c(cc2C1O)OCO3 (configuration not stated)
fluorescence slope change [5]: 10.4% (inactive) | inhibition [6]: -17.4% | score [7]: 1.48 | rescue above control [8]: 11.7 | cytochrome c release ratio [9]: 0.81 | inhibition of aggregation [10]: 65.5% | glutamate uptake change [11]: 6.97% | inclusion score [12]: 2 | aggregation suppression score [13]: 1.11 | survival [14]: 16.8 (inactive) | parasite load remaining [15]: 109% (inactive) and 58% (inactive) | viability [15]: 90% and 91.8% | inhibition [1]: 0.261% (inactive) | red/green cell ratio (normalised) [2]: 1.09 (inactive) | normalised cell number [2, 21]: 0.97 | normalised cell number [2, 22]: 1.06 | activity remaining [3]: 118% (inactive) | fold change ([16]; stronger effect = lower value): 0.923 (inactive) | fold change [16, 23]: 1.43 | cell count [16, 24]: 11700 | cell count [16, 25]: 12700 | remaining NAD [17]: 10 nM (inactive) | luciferase signal [4]: 52 AU (inactive)

S=C=NCc1ccccc1
parasite load remaining [15]: 45.7% (inactive) | viability [15]: 72.2% | inhibition [1]: -1.63% (inactive) | red/green cell ratio (normalised) [2]: 0.83 (inactive) | normalised cell number [2, 21]: 1.15 | normalised cell number [2, 22]: 0.95 | activity remaining [3]: 83.8% (inactive) | remaining NAD [17]: 10 nM (inactive) | luciferase signal [4]: 168 AU (active)

CN1C2CCC1CC(OC(c1ccccc1)c1ccccc1N)C2 (configuration not stated)
inhibition [1]: 2.13% (inactive) | red/green cell ratio (normalised) [2]: 0.76 (inactive) | normalised cell number [2, 21]: 1.34 | normalised cell number [2, 22]: 1.01 | activity remaining [3]: 118% (inactive) | remaining activity [18]: 119% (inactive) | fold change ([16]; stronger effect = lower value): 1 (inactive) | fold change [16, 23]: 2.1 | cell count [16, 24]: 9770 | cell count [16, 25]: 9760 | z-score [19]: -0.4 (inactive)

O=[N+]([O-])c1cc([As](=O)(O)O)ccc1O
inhibition [6]: 4.6% | score [7]: 1.17 | rescue above control [8]: -4.04 | cytochrome c release ratio [9]: 1.09 | inhibition of aggregation [10]: 3.7% | glutamate uptake change [11]: -17% | inclusion score [12]: 1.5 | aggregation suppression score [13]: 1.08 | survival [14]: 4.83 (inactive) | parasite load remaining [15]: 90.8% (inactive) and -0.22% (active) and 33.7% (inactive) | viability [15]: 83.9% and 75.8% and 93.4% | inhibition [1]: 11.3% (inactive) | red/green cell ratio (normalised) [2]: 1.34 (inactive) | normalised cell number [2, 21]: 0.89 | normalised cell number [2, 22]: 1.19 | activity remaining [3]: 112% (inactive) | fold change ([16]; stronger effect = lower value): 0.929 (inactive) and 0.938 (inactive) | fold change [16, 23]: 0.651 and 3.1 | cell count [16, 24]: 8580 and 11200 | cell count [16, 25]: 9240 and 11900 | remaining NAD [17]: 10 nM (inactive) | luciferase signal [4]: 44 AU (inactive)

CC(=O)OC1CCC23C(=O)OC45CCC(C6=CC(=O)OC6)C4(C)CCC2C5CCC3(O)C1 (configuration not stated)
inhibition [1]: -5.39% (inactive) | red/green cell ratio (normalised) [2]: 0.32 (inactive) | normalised cell number [2, 21]: 0.2 | normalised cell number [2, 22]: 0.07 | activity remaining [3]: 124% (inactive) | luciferase signal [4]: 16 AU (inactive)

COc1cc([C@@H]2c3cc4c(cc3[C@@H](O)C3COC(=O)C32)OCO4)cc(OC)c1O (some centres not stated)
inhibition [1]: 4.81% (inactive) | red/green cell ratio (normalised) [2]: 1.06 (inactive) | normalised cell number [2, 21]: 0.29 | normalised cell number [2, 22]: 0.31 | activity remaining [3]: 118% (inactive)

COC1=C[C@@H]2[C@@H]3Cc4ccc(OC)c(O)c4[C@]2(CCN3C)CC1=O
inhibition [1]: 2.36% (inactive) | red/green cell ratio (normalised) [2]: 0.75 (inactive) | normalised cell number [2, 21]: 1.39 | normalised cell number [2, 22]: 1.03 | activity remaining [3]: 94.1% (inactive) | luciferase signal [4]: 72 AU (inactive)

C=CCC1(C(C)CCC)C(=O)N=C(S)NC1=O (configuration not stated)
inhibition [6]: 1.58% | score [7]: 1.49 | rescue above control [8]: 6.87 | cytochrome c release ratio [9]: 0.94 | inhibition of aggregation [10]: 42.9% | glutamate uptake change [11]: 8.72% | inclusion score [12]: 2 | aggregation suppression score [13]: 1.19 | parasite load remaining [15]: 21.5% (inactive) | viability [15]: 101% | inhibition [1]: 2.84% (inactive) | red/green cell ratio (normalised) [2]: 1.3 (inactive) | normalised cell number [2, 21]: 0.79 | normalised cell number [2, 22]: 1.03 | activity remaining [3]: 110% (inactive) | fold change ([16]; stronger effect = lower value): 0.918 (inactive) | fold change [16, 23]: 2.58 | cell count [16, 24]: 11400 | cell count [16, 25]: 12400 | remaining NAD [17]: 10 nM (inactive) | luciferase signal [4]: 84 AU (inactive)

C[C@@H](N)[C@@H](O)c1ccccc1
parasite load remaining [15]: 28.8% (inactive) | viability [15]: 110% | inhibition [1]: -16.8% (inactive) and 9.51% (inactive) | red/green cell ratio (normalised) [2]: 0.97 (inactive) | normalised cell number [2, 21]: 1.13 | normalised cell number [2, 22]: 1.1 | activity remaining [3]: 122% (inactive) | fold change ([16]; stronger effect = lower value): 0.851 (inactive) | fold change [16, 23]: 1.36 | cell count [16, 24]: 8010 | cell count [16, 25]: 9410 | z-score ([20]; MELAS cybrid survival, CellTiter-Glo 48 h, stronger effect = higher value): -0.426 (inactive) | z-score ([20]; Rieske KO mouse fibroblast survival, CellTiter-Glo 72 h): -0.509
